In PubChem BioAssay (NCI):
Several values for one entry are separate records, joined by “and”; a condition that tells them apart may be missing. Identical values can stand only once. The panel holds about 83,000 compounds, 20% with a hit somewhere; the sample as a whole holds those more often.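 Cells were grown in 96-well plates and exposed to the test compound at a single concentration for 48 hours; results are reported as percent growth, with values below 10 considered active.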 Activity calls are given as the source filed them.

What was measured:
Assay in all cases: NCI-60 one-dose screen, 48 h (100 = growth as untreated, 0 = no growth, -100 = all killed)
Conditions in all cases: 10 µM unless noted
NCI-H23 lung = system: NCI-H23 lung
NCI-H226 lung = system: NCI-H226 lung
NCI-H322M lung = system: NCI-H322M lung
HOP-62 NSCLC = system: HOP-62 NSCLC
NCI-H460 lung = system: NCI-H460 lung
HOP-92 NSCLC = system: HOP-92 NSCLC
NCI-H522 lung = system: NCI-H522 lung
A549/ATCC NSCLC = system: A549/ATCC NSCLC
786-0 renal = system: 786-0 renal
COLO 205 colon = system: COLO 205 colon
DU-145 prostate = system: DU-145 prostate
K-562 leukemia = system: K-562 leukemia
MALME-3M melanoma = system: MALME-3M melanoma
MDA-MB-231 breast = system: MDA-MB-231 breast
RXF 393 renal = system: RXF 393 renal
SF-268 CNS = system: SF-268 CNS
SF-295 CNS = system: SF-295 CNS
SF-539 CNS = system: SF-539 CNS
UACC-257 melanoma = system: UACC-257 melanoma
M14 melanoma = system: M14 melanoma

Compound | growth (NCI-H23 lung) | growth (NCI-H226 lung) | growth (NCI-H322M lung) | growth (HOP-62 NSCLC) | growth (NCI-H460 lung) | growth (HOP-92 NSCLC) | growth (NCI-H522 lung) | growth (A549/ATCC NSCLC) | growth (786-0 renal) | growth (COLO 205 colon) | growth (DU-145 prostate) | growth (K-562 leukemia) | growth (MALME-3M melanoma) | growth (MDA-MB-231 breast) | growth (RXF 393 renal) | growth (SF-268 CNS) | growth (SF-295 CNS) | growth (SF-539 CNS) | growth (UACC-257 melanoma) | growth (M14 melanoma)
Cc1ccc(C(=O)c2ccc(C)cc2)cc1 | 95.9% (inactive) and 98.3% (inactive) | 92.4% (inactive) and 94.6% (inactive) | 97.2% (inactive) and 94.3% (inactive) | 92.5% (inactive) and 98.4% (inactive) | 101% (inactive) and 105% (inactive) | 59.2% (inactive) and 73.7% (inactive) | 89.3% (inactive) and 93.6% (inactive) | 87.9% (inactive) and 101% (inactive) | 90.7% (inactive) and 99.6% (inactive) | 99.7% (inactive) | 102% (inactive) and 103% (inactive) | 103% (inactive) and 110% (inactive) | 108% (inactive) and 93.2% (inactive) | 103% (inactive) and 106% (inactive) | 88% (inactive) and 95.8% (inactive) | 94.8% (inactive) and 98% (inactive) | 94.4% (inactive) and 103% (inactive) | 85.3% (inactive) and 97.6% (inactive) | 92.6% (inactive) and 114% (inactive) | 101% (inactive)
Nc1nc(N)c2cc(S(=O)(=O)c3ccccc3)ccc2n1 | 45% (inactive) and 40.9% (inactive) | 63.2% (inactive) and 79.3% (inactive) | 43.6% (inactive) and 41.5% (inactive) | 54.8% (inactive) and 46.3% (inactive) | 18.3% (inactive) and 14.7% (inactive) | 64.9% (inactive) and 92.5% (inactive) | 46.2% (inactive) and 68.9% (inactive) | 13.4% (inactive) and 25.7% (inactive) | 29.5% (inactive) and 26.8% (inactive) | 53.7% (inactive) and 58.3% (inactive) | 30.3% (inactive) and 40.9% (inactive) | 16.7% (inactive) and 26.1% (inactive) | 58.1% (inactive) and 29% (inactive) | 48.9% (inactive) and 51.8% (inactive) | 62% (inactive) and 85.6% (inactive) | 40.1% (inactive) and 38% (inactive) | 18.9% (inactive) | 30.5% (inactive) and 21.8% (inactive) | 39% (inactive) and 59.2% (inactive) | 35.2% (inactive) and 31.9% (inactive)
O=C1C(=O)c2ccccc2C(O)=C1CC=C(Cl)Cl | 67.6% (inactive) and 71.5% (inactive) | 73.4% (inactive) and 63.5% (inactive) | 75.8% (inactive) and 58% (inactive) | 50.9% (inactive) and 61.3% (inactive) | 17.1% (inactive) and 17.9% (inactive) | 36.4% (inactive) and 87.3% (inactive) | 43.7% (inactive) and 42.1% (inactive) | 56% (inactive) and 44.5% (inactive) | 39.5% (inactive) and 60% (inactive) | 57.1% (inactive) and 57.7% (inactive) | 68% (inactive) and 63.4% (inactive) | 31% (inactive) and 33% (inactive) | 68.5% (inactive) and 69.2% (inactive) | 72.8% (inactive) and 71.8% (inactive) | 51.8% (inactive) and 71.7% (inactive) | 45.2% (inactive) and 53.9% (inactive) | 38.5% (inactive) and 14.4% (inactive) | 44.7% (inactive) and 55.6% (inactive) | 43.2% (inactive) and 74.3% (inactive) | 57.3% (inactive) and 69% (inactive)
CN(C=O)c1ccccc1 | 84.9% (inactive) | 75.3% (inactive) | 98.5% (inactive) | 92.3% (inactive) | 102% (inactive) | 84.2% (inactive) | 92.9% (inactive) | 105% (inactive) | 97.1% (inactive) | 101% (inactive) | 103% (inactive) | 97.7% (inactive) | 87.3% (inactive) | 84.6% (inactive) | 105% (inactive) | 103% (inactive) | 92.8% (inactive) | 92.9% (inactive) | 103% (inactive) | 95.8% (inactive)
CC(C)(C(=O)c1cccnc1)c1cccnc1 | 107% (inactive) and 133% (inactive) | 96.6% (inactive) and 89.7% (inactive) | 92% (inactive) and 103% (inactive) | 109% (inactive) and 103% (inactive) | 103% (inactive) and 101% (inactive) | 89.3% (inactive) | 93.5% (inactive) and 100% (inactive) | 86.5% (inactive) and 108% (inactive) | 103% (inactive) and 99.5% (inactive) | 113% (inactive) and 117% (inactive) | 112% (inactive) and 114% (inactive) | 104% (inactive) and 115% (inactive) | 96.3% (inactive) and 125% (inactive) | 96.4% (inactive) and 119% (inactive) | 105% (inactive) and 119% (inactive) | 107% (inactive) and 106% (inactive) | 95.7% (inactive) and 124% (inactive) | 99.5% (inactive) and 95.9% (inactive) | 97.3% (inactive) and 115% (inactive) | 101% (inactive) and 92.2% (inactive)
CCN(CC)C(CC(=O)c1ccccc1)C(=O)c1ccccc1 (stereo not given) | 102% (inactive) | 95% (inactive) | 107% (inactive) | 116% (inactive) | 106% (inactive) | 93.4% (inactive) | 71.7% (inactive) | 102% (inactive) | 93.5% (inactive) | 77.8% (inactive) | 99.9% (inactive) | 38.2% (inactive) | 104% (inactive) | 110% (inactive) | 115% (inactive) | 98% (inactive) | 103% (inactive) | 101% (inactive) | 95.5% (inactive) | 105% (inactive)
NNc1ncnc2cccc(Cl)c12 | 99.9% (inactive) | 93.1% (inactive) | 101% (inactive) | 95.3% (inactive) | 113% (inactive) | 79.7% (inactive) | 84.8% (inactive) | 81.1% (inactive) | 105% (inactive) | 104% (inactive) | 112% (inactive) | 99.4% (inactive) | 99% (inactive) | 105% (inactive) | 103% (inactive) | 107% (inactive) | 98.7% (inactive) | 97.2% (inactive) | 88.2% (inactive) | 104% (inactive)
O=C(O)c1ccc2c3ccc(C(=O)O)c4c(C(=O)O)ccc(c5ccc(C(=O)O)c1c25)c43 | 87.8% (inactive) | 92.2% (inactive) | 100% (inactive) | 92.4% (inactive) | 96.5% (inactive) | 112% (inactive) | 95.3% (inactive) | 92.1% (inactive) | 107% (inactive) | 104% (inactive) | 112% (inactive) | 113% (inactive) | 86.7% (inactive) | 88.2% (inactive) | 100% (inactive) | 105% (inactive) | 84.5% (inactive) | 94.2% (inactive) | -14.6% (active) | 107% (inactive)
Clc1ccc(/C=C/c2ccc3ccccc3n2)cc1 | 37.6% (inactive) and 89.5% (inactive) and 71.2% (inactive) | 84.1% (inactive) and 81.1% (inactive) and 92.6% (inactive) | 38.8% (inactive) and 90.3% (inactive) and 86.1% (inactive) | 45.2% (inactive) and 95.4% (inactive) and 93.5% (inactive) | 8.45% (active) and 86% (inactive) and 81.1% (inactive) | 42.9% (inactive) and 67% (inactive) and 85.3% (inactive) | -38.8% (active) and 79.1% (inactive) and 76.8% (inactive) | 25.9% (inactive) and 92.3% (inactive) and 96.6% (inactive) | 55.3% (inactive) and 97.8% (inactive) and 100% (inactive) | -6.62% (active) and 112% (inactive) and 100% (inactive) | 1.65% (active) and 108% (inactive) and 103% (inactive) | 17.7% (inactive) and 91.2% (inactive) and 87.3% (inactive) | 62.3% (inactive) and 89.8% (inactive) and 77.1% (inactive) | 31% (inactive) and 80.1% (inactive) and 84% (inactive) | 8.75% (active) and 117% (inactive) | 43.4% (inactive) and 97.7% (inactive) and 96.9% (inactive) | 17.9% (inactive) and 74% (inactive) and 84.7% (inactive) | 1.74% (active) and 102% (inactive) | 44.2% (inactive) and 134% (inactive) and 104% (inactive) | 81% (inactive) and 75.3% (inactive)
